Only some compounds are listed: those with a hit (about 20% of all), similar ones and a draw of the others.
Shiga toxin inh: Shiga toxin inhibition; Vero cells, Shiga toxin protein synthesis inhibition reporter; inhibition, % at 38.7 µM; 290,000 compounds, 9.2% hits; AID 2315; in the data active = inhibition mostly above about 28%, no sharp cut-off; inactive = mostly below about 43%; also: 0% is about no effect
CHX counter: counter-screen hit for Shiga toxin inhibitors, cycloheximide. max response, %. cell reporter, cycloheximide protein synthesis inhibition counterscreen. 300,000 compounds, 12% hits. AID 2314; in the data active = max response mostly above about 13%, no sharp cut-off; inactive = mostly below about 14%; also: read at 38.3 µM for the half of the compounds with a filed dose; 0% is about no effect
Pf growth 48h: inhibits P. falciparum growth in the first generation, 48 h; P. falciparum luciferase growth in erythrocytes, 48 h; 310,000 compounds, 5.9% hits; Potency, µM (doses to about 28.7 µM), inactives show top-dose activity change, negative = inhibition, usual class: inhibitors; also: potency is read from the fitted curve at half-maximal effect; % is scaled to controls: 0 for no effect and ±100 for the full control effect
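Luminescence readout; reporter = integrated firefly luciferase in P. falciparum. RBC culture at 2% hematocrit, 0.1% parasitemia final, 37 C/5% CO2; decreased signal taken as growth inhibition.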
Pf growth 96h: P. falciparum growth inhibition at 96 hours; Potency, µM (series often up to 28.7 µM), for the others: at the highest dose activity change, negative = inhibition, hits mostly inhibitors; P. falciparum luciferase reporter growth, 96 h; AID 504834; 320,000 compounds, 6.9% hits; also: potency is read from the fitted curve at half-maximal effect; % is scaled to controls: 0 for no effect and ±100 for the full control effect
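Luminescence readout: decreased luciferase signal marks inhibited growth of reporter-expressing P. falciparum in infected red cells (2% hematocrit, 0.05% parasitemia final), exposed to compound two generations (96 h, 37 C, 5% CO2).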
HCMV antiviral: inhibitors of human cytomegalovirus. HFF cells, HCMV-luciferase reporter, 72 h; active compounds read low. 410,000 compounds, 4.5% hits. activity change, negative = inhibition, % at 57.5 µM. AID 1259415; in the data active = activity change below about -60%; inconclusive = no clear call, values can overlap the other calls; inactive = above about -39%; also: % is scaled to controls: 0 for no effect and ±100 for the full control effect
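Inhibition of viral replication was scored as loss of reporter luminescence in HFFs infected with HCMV-luciferase (MOI 1 PFU/cell) for 72 h; compounds tested at 2 doses, normalized to buffer and Salinomycin controls.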
* = called active by the depositor; ? = inconclusive; / = not tested or not shown; + = active, no number; [ ] = remark or other dose. Unless noted, calls follow the shape of the dose curve; as a rule, active = well fitted inhibition curve with a large enough effect; inconclusive = small, poorly fitted or top-dose-only effect, or another doubt; inactive = no such curve, though single readings can be large or run the other way.

SMILES	Shiga toxin inh	CHX counter	Pf growth 48h	Pf growth 96h	HCMV antiviral
Cc1cc(N2C(=O)Cc3ccccc3C2=O)ccc1C(C)C	27	19*	15%	10%	-8
O=C(Nc1cc(C(F)(F)F)ccc1Cl)c1noc2c1CCCCC2	/	/	/	/	-2
O=C1c2ccccc2C(=O)c2c1ccc1c(=O)n(-c3ccccc3)[nH]c21	-5	9	1%	19%	-65*
O=Nc1ccccn1	/	/	/	/	26
CC1CCN(C(=O)c2ncn3c2c(=O)[nH]c2cccnc23)CC1	/	/	/	/	-20
COc1ccc(CNC(=O)c2ccc3c(=O)n(CCCN4CCCC4=O)c(=S)[nH]c3c2)cc1	14	-1	?	4.1µM*	-26
Cc1c(-c2ccc(O)cc2)nc2nc(-c3ccccc3)c(-c3ccccc3)nn12	-12	-1	0.41µM*	2.1µM*	/
CN(C(=O)c1ccc(-c2nn(C)c(=O)c3ccccc23)cc1)c1ccccc1	20	-1	/	?	-39
Cn1c(C(=O)NCC2CCCO2)cc2oc3ccccc3c21 (centres undefined)	103*	35*	87%	86%	33
N=c1c(C(=O)NCCc2ccccc2)cc2c(=O)n3ccccc3nc2n1CCCN1CCOCC1	-5	-5	2.1µM*	?	-17
CC(=O)c1ccc(NC(=O)CSc2nnc(NC(=O)CN3CCOCC3)s2)cc1	62*	18	17%	45%	30
Cc1ccc(NC(=O)c2cccs2)cc1	81	53*	/	66%	95
CCCCn1c(O)c(C=NC2CC3CCC2(C)C3(C)C)c(=O)[nH]c1=O (centres undefined)	23	7	10µM*	?	121
O=Cc1ccc(N2N=C(c3ccccc3)CC2c2ccccc2)cc1 (centres undefined)	12	9	-18%	-1%	-15
O=C(Nc1cccc(F)c1)c1ccc(CSc2ccccc2)o1	95*	55*	35%	102%	-11
O=C(Nc1ccc(C(=O)N2CCOCC2)cc1)c1cc(-c2cccnc2)nc2ccc(Cl)cc12	1	-4	?	-5%	-69*
CCOc1ccc(Nc2nn(-c3ccc(OC(F)(F)F)cc3)nc2C(C)=O)cc1	/	/	/	/	18
CCOc1ccc2nc(NC(=O)Cn3c(C)csc3=O)sc2c1	/	/	40%	18%	-19
Cc1ccc(-c2noc(C3CCCN(C(=O)c4ccccc4Br)C3)n2)o1 (centres undefined)	71*	28*	?	1%	26
N#Cc1c(NC(=O)CSC2=NCCS2)sc2c1CCCC2	-5	-4	?	2.3µM*	?
COc1ccc(-c2cn(Cc3ccc(C(=O)c4ccccc4)cc3)nn2)cc1	62*	43*	86%	85%	-82*
Cn1nc(-c2ccc(S(N)(=O)=O)s2)cc1C(F)(F)F	16	-2	37%	20%	-28
CCOc1ccc(C(=O)NCC(=O)N2CC=C(c3ccccc3)CC2)cc1OCC	/	/	?	?	-30
N#Cc1c(N2C(=O)Nc3ccccc3N2O)sc2c1CCCCCC2	-13	-2	-25%	9.3µM*	1
COc1ccc(NC(=O)N2CCOCC2)cc1	/	-1	8%	?	22
SMILES	Shiga toxin inh	CHX counter	Pf growth 48h	Pf growth 96h	HCMV antiviral
Cc1ccc(NC(=O)Cn2cc3c(n2)CCC(C)C3)cc1C (centres undefined)	/	/	/	/	9
O=C(COc1nsnc1N1CCOCC1)Nc1ccc([N+](=O)[O-])cc1	-18	-2	5.2µM*	-22%	56
c1ccc(-c2cc3c(-n4cccc4)ncnc3o2)cc1	102*	69*	36%	27%	12
CC1CCCC(C)N1C(=O)C1CC(c2ccc(F)cc2)=NO1 (centres undefined)	48*	20*	30%	/	-23
Cc1ccc(N=Cc2cc(Cc3ccccc3Cl)cc([N+](=O)[O-])c2O)c(O)c1	55	31*	45%	-20%	/
Cc1cc(C)cc(C(=O)NCC(=O)OCC(=O)NC2CCCc3ccccc32)c1 (centres undefined)	/	/	/	/	-3
COc1cc(CNCCc2ccccc2)ccc1OCC(N)=O	-10	1	-3%	9%	-31
Cn1c(N)nc2nc[nH]c2c1=S	/	/	/	/	6
COc1ccc(-c2c(C)c3ccc(OCC(C)=O)cc3oc2=O)cc1	110*	49*	229%	12%	/
CCCNC(=O)N[C@H]1CC[C@@H](CCn2cc(-c3cccc(F)c3)nn2)O[C@@H]1CO	/	/	/	/	9
O=C(CC1SC(N2CCCC2)=NC1=O)Nc1ccc(C(=O)NCc2ccccc2F)cc1 (centres undefined)	/	/	/	/	55
CC1(C)CC(=O)C(C=Nc2ccc3cn[nH]c3c2)=C(O)C1	74	13	0%	-8%	46
O=C(O)CNCC1COc2ccccc2O1 (centres undefined)	9	-3	0%	126%	9
COc1ccccc1C(=O)OCc1cc(=O)n2nc(C(C)C)sc2n1	/	/	/	/	1
CC(=O)NC(Cc1c[nH]c2ccccc12)C(=O)OCC(=O)Nc1ccc2c(c1)OCO2 (centres undefined)	3	9	16%	-13%	15
O=C(O)C1C2CCC(C2)C1C(=O)N1CCCC1 (centres undefined)	-5	1	14%	-5%	4
c1ccc(SCCN2CCN(c3ccccc3)CC2)cc1	45	13*	29%	-13%	39
CC(C)C(OC(=O)C1=Cc2ccccc2OC1)C(=O)NCC1CCCO1 (centres undefined)	/	/	/	/	0
CCCCCc1ccc(-c2cn(Cc3ccc([N+](=O)[O-])cc3)nn2)cc1	5	6	39%	?	/
C=C(C)c1cccc(C(C)(C)NC(=O)Nc2ccc(C(N)=O)cc2)c1	-7	-5	-12%	35%	-67*
COc1ccc(C(=O)NCCOc2ccccc2)cc1S(=O)(=O)N1CCOCC1	/	/	?	-30%	-30
CC(C)Oc1cccc(C(=O)C2CCCN(C(=O)c3ccoc3)C2)c1 (centres undefined)	26*	16*	5%	2%	-37
CCOc1ccc(C(=O)Nc2ccc(Cl)c(-c3nc4cc(C)cc(C)c4o3)c2)cc1	/	/	/	/	-18
O=C(NC1=NCCS1)c1ccccc1OCc1ccc(F)cc1	-6	3	43%	2%	53
COc1cccc(Nc2c3c(nc4c(-c5ccccc5)c(C)nn24)CCC3)c1	4	-5	?	12µM*	-63*
CC(C)NC(=O)c1ccc(C(C)C)cc1	35	18*	19%	6%	-10
O=C(Nc1ccc(N2CCCC2)cc1)c1ccc(Cl)cc1Cl	47*	47*	/	42%	-33

Source: PubChem (National Center for Advancing Translational Sciences (NCATS))
